From the supplement of paper PMC6411743
± gives the standard deviation of the averaged measurements. The full data set covers some 6,200 targets. This sample favours those with the largest changes.

Compound: Nc1ncnc2c1ncn2[C@@H]1O[C@H](COP(=O)(O)OP(=O)(O)NP(=O)(O)O)[C@@H](O)[C@H]1O [adenylyl imidodiphosphate]
Experiment: NP40-soluble protein abundance relative to vehicle (solubility fold change) (ratio); higher = more soluble protein in presence of AMP-PNP
Method in brief: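 Eight concentrations, 0.1 to 10 mM, were tested on Jurkat crude lysate for 10 min at room temperature and then 3 min at 37 °C, in three independent experiments. The lysate was solubilised with 0.8% NP40 and benzonase, ultracentrifuged, and the supernatant TMT-labelled for LC-MS/MS. Each value is the fold change against the detergent-processed vehicle in its own replicate, from vsn-normalised intensities.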

Chain of UniProt O76071 (O76071 whole entry): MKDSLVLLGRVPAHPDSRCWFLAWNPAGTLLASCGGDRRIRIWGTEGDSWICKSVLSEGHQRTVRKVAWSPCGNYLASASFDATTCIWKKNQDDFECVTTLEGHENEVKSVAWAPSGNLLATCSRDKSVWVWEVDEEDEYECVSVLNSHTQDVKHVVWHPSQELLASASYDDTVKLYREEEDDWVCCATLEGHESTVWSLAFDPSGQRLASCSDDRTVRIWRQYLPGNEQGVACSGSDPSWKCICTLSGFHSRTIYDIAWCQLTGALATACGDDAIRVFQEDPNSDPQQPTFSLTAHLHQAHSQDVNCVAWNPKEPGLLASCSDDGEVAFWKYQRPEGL
Chain of UniProt P85037 (P85037 whole entry): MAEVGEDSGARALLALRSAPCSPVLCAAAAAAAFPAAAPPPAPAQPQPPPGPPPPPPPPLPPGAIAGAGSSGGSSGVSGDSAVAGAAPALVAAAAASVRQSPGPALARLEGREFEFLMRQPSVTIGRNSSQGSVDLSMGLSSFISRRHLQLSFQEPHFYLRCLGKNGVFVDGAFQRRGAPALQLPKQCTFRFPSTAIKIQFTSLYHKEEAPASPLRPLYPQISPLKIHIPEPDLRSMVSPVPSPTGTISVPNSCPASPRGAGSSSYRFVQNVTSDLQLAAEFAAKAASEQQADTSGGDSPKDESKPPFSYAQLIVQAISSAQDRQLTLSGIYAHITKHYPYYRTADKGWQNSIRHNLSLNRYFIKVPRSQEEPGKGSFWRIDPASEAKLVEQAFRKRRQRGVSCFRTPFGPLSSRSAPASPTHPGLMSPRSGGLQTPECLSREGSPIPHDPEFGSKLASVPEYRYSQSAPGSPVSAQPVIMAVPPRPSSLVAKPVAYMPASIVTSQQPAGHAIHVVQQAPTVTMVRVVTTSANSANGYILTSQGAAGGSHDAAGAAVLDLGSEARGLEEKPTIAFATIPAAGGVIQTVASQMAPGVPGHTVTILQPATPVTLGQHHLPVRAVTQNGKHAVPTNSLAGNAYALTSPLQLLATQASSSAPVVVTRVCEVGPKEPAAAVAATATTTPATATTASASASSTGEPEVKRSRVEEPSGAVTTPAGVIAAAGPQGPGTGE
Chain of UniProt P61289 (P61289 whole entry): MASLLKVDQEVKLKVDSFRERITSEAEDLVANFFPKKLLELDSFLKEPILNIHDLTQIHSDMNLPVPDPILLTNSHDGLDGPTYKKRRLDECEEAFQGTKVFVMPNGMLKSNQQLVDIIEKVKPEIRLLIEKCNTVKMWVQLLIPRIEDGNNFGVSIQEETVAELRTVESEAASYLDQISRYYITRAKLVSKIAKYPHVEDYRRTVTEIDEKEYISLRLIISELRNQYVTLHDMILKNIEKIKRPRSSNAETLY
Chain of UniProt P16083 (P16083 whole entry, one chain of several): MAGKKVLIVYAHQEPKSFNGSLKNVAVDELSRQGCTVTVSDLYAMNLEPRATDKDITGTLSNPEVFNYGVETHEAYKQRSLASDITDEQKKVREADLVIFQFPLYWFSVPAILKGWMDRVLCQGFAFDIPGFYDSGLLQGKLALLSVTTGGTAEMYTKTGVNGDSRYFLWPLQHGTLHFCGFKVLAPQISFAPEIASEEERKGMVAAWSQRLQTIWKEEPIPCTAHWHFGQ
Chain of UniProt P67936 (P67936 whole entry): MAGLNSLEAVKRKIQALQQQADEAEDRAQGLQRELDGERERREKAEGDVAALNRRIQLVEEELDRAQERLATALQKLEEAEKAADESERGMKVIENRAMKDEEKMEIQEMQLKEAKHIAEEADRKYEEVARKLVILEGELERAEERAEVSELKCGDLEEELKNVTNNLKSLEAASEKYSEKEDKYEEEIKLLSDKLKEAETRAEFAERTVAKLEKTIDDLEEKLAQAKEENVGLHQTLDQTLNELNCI
Chain of UniProt P11216 (P11216 whole entry): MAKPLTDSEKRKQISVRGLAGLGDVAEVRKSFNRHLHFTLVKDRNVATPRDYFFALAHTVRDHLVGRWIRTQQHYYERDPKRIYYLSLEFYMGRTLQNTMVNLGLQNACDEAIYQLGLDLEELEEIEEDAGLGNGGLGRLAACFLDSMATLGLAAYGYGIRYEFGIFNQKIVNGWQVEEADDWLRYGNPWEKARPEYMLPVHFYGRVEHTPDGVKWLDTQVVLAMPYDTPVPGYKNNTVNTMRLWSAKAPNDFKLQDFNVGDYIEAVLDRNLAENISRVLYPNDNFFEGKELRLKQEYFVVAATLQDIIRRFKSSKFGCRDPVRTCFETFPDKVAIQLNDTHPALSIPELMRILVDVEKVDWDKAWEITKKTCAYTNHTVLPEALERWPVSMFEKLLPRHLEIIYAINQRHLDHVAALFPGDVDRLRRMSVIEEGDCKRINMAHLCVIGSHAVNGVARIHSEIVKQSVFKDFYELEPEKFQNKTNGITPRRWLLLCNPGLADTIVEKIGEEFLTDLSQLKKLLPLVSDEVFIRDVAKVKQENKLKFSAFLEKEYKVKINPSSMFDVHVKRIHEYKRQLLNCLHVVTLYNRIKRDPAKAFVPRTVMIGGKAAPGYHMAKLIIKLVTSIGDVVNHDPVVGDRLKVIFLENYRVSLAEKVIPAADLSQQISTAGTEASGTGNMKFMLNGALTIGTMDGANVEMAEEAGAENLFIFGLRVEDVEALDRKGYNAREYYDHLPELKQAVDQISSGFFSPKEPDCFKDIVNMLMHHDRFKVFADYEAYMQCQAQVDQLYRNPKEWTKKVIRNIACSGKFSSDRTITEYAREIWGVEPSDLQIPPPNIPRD
Chain of UniProt P09874 (P09874 whole entry): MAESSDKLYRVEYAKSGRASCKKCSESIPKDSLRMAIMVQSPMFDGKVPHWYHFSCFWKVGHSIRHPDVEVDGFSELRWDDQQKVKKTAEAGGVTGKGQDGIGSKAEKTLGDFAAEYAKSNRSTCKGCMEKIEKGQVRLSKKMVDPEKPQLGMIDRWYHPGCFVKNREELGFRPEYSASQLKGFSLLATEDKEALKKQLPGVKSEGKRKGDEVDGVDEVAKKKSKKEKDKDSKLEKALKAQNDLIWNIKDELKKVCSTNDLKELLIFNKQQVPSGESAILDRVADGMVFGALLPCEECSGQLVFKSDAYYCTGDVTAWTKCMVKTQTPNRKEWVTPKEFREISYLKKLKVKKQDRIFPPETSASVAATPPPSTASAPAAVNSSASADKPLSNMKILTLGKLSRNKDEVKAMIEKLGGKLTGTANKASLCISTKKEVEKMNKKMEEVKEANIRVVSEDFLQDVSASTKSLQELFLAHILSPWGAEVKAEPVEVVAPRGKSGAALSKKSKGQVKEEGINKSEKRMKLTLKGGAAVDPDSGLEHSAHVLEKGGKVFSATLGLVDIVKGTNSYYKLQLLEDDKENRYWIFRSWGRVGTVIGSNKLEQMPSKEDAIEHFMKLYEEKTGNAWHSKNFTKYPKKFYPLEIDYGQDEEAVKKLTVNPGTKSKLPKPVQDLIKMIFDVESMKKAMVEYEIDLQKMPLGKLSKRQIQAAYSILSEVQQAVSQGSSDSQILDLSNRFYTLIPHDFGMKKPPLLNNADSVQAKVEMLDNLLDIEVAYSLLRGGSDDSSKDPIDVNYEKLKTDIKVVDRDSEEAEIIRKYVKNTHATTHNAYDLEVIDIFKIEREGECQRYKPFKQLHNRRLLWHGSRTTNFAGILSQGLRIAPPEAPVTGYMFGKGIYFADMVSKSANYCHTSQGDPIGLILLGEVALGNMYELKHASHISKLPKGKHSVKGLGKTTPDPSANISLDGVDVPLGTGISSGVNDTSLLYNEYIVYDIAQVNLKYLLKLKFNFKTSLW
Chain of UniProt O95786 (O95786 whole entry): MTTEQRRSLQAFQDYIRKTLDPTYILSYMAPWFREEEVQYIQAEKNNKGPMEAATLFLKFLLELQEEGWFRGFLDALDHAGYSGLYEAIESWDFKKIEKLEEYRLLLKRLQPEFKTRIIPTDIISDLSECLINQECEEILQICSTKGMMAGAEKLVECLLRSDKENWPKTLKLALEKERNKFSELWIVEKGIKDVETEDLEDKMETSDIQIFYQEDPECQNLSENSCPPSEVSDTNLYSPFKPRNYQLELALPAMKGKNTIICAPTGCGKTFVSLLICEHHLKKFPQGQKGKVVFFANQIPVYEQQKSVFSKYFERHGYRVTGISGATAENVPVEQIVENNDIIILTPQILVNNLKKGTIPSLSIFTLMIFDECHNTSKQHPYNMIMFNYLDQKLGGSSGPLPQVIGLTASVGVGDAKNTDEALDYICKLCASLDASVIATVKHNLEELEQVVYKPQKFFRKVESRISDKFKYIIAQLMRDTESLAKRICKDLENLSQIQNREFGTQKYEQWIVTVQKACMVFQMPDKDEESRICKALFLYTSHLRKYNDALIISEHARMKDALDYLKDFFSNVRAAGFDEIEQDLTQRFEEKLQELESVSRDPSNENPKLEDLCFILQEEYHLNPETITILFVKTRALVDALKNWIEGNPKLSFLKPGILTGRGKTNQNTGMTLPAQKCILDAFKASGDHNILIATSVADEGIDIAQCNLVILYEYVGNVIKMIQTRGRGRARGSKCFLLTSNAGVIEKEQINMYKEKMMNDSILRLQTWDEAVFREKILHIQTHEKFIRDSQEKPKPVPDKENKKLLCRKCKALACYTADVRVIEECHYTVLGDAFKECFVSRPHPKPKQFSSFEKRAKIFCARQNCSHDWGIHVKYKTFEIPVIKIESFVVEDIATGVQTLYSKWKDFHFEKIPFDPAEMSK
Chain of UniProt P17096 (P17096 whole entry): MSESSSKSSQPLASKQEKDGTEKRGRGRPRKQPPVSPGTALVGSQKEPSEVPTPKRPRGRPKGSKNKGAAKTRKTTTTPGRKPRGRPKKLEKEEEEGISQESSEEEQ
Chain of UniProt P51571 (P51571 whole entry): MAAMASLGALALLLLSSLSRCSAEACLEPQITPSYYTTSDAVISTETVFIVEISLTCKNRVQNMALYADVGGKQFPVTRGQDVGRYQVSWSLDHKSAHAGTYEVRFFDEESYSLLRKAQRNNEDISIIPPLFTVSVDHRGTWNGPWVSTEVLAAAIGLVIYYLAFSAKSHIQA

Target	NP40-soluble protein abundance (concentration: 1mM)	NP40-soluble protein abundance (concentration: 2mM)	NP40-soluble protein abundance (concentration: 4mM)	NP40-soluble protein abundance (concentration: 6mM)	NP40-soluble protein abundance (concentration: 8mM)	NP40-soluble protein abundance (concentration: 10mM)
MYL6B (UniProt P14649)	1.02 ± 0.042	1.1 ± 0.053	1.01 ± 0.034	0.987 ± 0.051	0.925 ± 0.041	0.962 ± 0.019
UniProt Q13163|Q13163-2|Q13163-3|Q13163-4	0.968 ± 0.026	1.01 ± 0.041	1.02 ± 0.057	0.958 ± 0.049	0.933 ± 0.019	0.941 ± 0.022
SSR4 (UniProt P51571)	0.998 ± 0.014	0.961 ± 0.064	0.988 ± 0.019	0.977 ± 0.027	0.998 ± 0.011	0.981 ± 0.037
UniProt P48047	0.907 ± 0.042	0.912 ± 0.041	0.896 ± 0.051	0.96 ± 0.087	0.974 ± 0.045	0.938 ± 0.1
UQCRB (UniProt P14927)	0.9813 ± 0.003	1.07 ± 0.082	0.954 ± 0.025	0.969 ± 0.018	0.935 ± 0.0015	0.933 ± 0.023
PAK1 (UniProt Q13153)	0.989 ± 0.035	1.05 ± 0.046	0.989 ± 0.036	0.981 ± 0.013	0.926 ± 0.032	0.975 ± 0.041
ITGA2 (UniProt P17301)	0.9944 ± 0.0014	1.02 ± 0.084	0.988 ± 0.024	1.019 ± 0.0071	1.01 ± 0.025	1.04 ± 0.011
UniProt P49588|P49588-2	1.01 ± 0.013	0.976 ± 0.05	0.967 ± 0.041	0.979 ± 0.013	0.954 ± 0.03	0.952 ± 0.05
UniProt P13807|P13807-2	0.947 ± 0.11	0.922 ± 0.065	0.895 ± 0.096	0.867 ± 0.14	0.876 ± 0.098	0.863 ± 0.16
UniProt Q12769|G3V198	1 ± 0.024	0.9518 ± 0.0046	0.9433 ± 0.006	0.9621 ± 0.0016	0.99281 ± 0.00096	0.991 ± 0.019
FASN (UniProt P49327)	0.959 ± 0.021	0.874 ± 0.091	0.941 ± 0.026	0.913 ± 0.026	0.917 ± 0.035	0.896 ± 0.036
UniProt P98082|P98082-2|P98082-3	1.016 ± 0.0042	1.03 ± 0.042	1.042 ± 0.0097	1.016 ± 0.004	1.017 ± 0.0048	1.035 ± 0.0064
UniProt O95251|O95251-4	1.11 ± 0.031	1.17 ± 0.06	1.18 ± 0.063	1.2 ± 0.073	1.25 ± 0.077	1.36 ± 0.088
UniProt P16383|P16383-2	1.05 ± 0.038	1.09 ± 0.044	1.101 ± 0.0092	1.08 ± 0.03	1.07 ± 0.033	1.097 ± 0.0024
CIAO1 (UniProt O76071)	1.02 ± 0.021	0.986 ± 0.024	1.01 ± 0.053	1.01 ± 0.044	1 ± 0.021	0.978 ± 0.028
UniProt O94804	1.03 ± 0.017	1.04 ± 0.031	1.01 ± 0.027	0.987 ± 0.029	0.96 ± 0.012	0.991 ± 0.048
UniProt P61289|P61289-2	0.983 ± 0.064	0.955 ± 0.12	0.808 ± 0.23	0.886 ± 0.17	0.999 ± 0.037	0.968 ± 0.1
UniProt O95786|O95786-2	0.996 ± 0.051	0.944 ± 0.035	0.978 ± 0.022	0.942 ± 0.017	0.967 ± 0.021	0.933 ± 0.029
PRIM2 (UniProt P49643)	0.996 ± 0.022	0.954 ± 0.018	1 ± 0.013	1.02 ± 0.044	1.02 ± 0.027	1.02 ± 0.029
UniProt O75822|O75822-2	0.876 ± 0.042	0.941 ± 0.07	0.858 ± 0.031	0.949 ± 0.026	0.957 ± 0.029	0.99 ± 0.015

Target	NP40-soluble protein abundance (concentration: 1mM)	NP40-soluble protein abundance (concentration: 2mM)	NP40-soluble protein abundance (concentration: 4mM)	NP40-soluble protein abundance (concentration: 6mM)	NP40-soluble protein abundance (concentration: 8mM)	NP40-soluble protein abundance (concentration: 10mM)
CAPZA2 (UniProt P47755)	1.01 ± 0.013	0.966 ± 0.02	0.9851 ± 0.0046	0.9821 ± 0.0042	1.004 ± 0.0091	0.986 ± 0.017
GRB2 (UniProt P62993)	0.985 ± 0.035	0.943 ± 0.046	0.946 ± 0.023	0.972 ± 0.01	0.944 ± 0.037	0.918 ± 0.024
TBL3 (UniProt Q12788)	1.07 ± 0.02	1.15 ± 0.05	1.21 ± 0.023	1.35 ± 0.027	1.46 ± 0.024	1.53 ± 0.075
PARP1 (UniProt P09874)	1.06 ± 0.018	1.09 ± 0.05	1.21 ± 0.016	1.39 ± 0.027	1.51 ± 0.071	1.59 ± 0.11
RPL7 (UniProt P18124)	0.966 ± 0.094	0.953 ± 0.039	0.962 ± 0.07	0.895 ± 0.056	0.902 ± 0.097	0.985 ± 0.024
UniProt O95453|O95453-2|O95453-3	1.02 ± 0.018	0.975 ± 0.042	0.9979 ± 0.0039	0.991 ± 0.026	0.997 ± 0.016	0.968 ± 0.013
UniProt P26368|P26368-2	0.986 ± 0.075	1 ± 0.025	1.11 ± 0.069	1.24 ± 0.098	1.41 ± 0.09	1.51 ± 0.12
IGHMBP2 (UniProt P38935)	1.17 ± 0.014	1.16 ± 0.05	1.22 ± 0.083	1.26 ± 0.086	1.33 ± 0.06	1.42 ± 0.12
UniProt P51608-2|P51608|A0A087WXF0	1.04 ± 0.023	1.06 ± 0.016	1.04 ± 0.046	1.07 ± 0.019	1.07 ± 0.028	1.15 ± 0.042
UniProt P00167|P00167-2	0.995 ± 0.028	0.984 ± 0.033	0.936 ± 0.036	0.992 ± 0.011	0.948 ± 0.021	0.966 ± 0.012
UniProt P28331|P28331-2	0.972 ± 0.037	0.935 ± 0.081	0.954 ± 0.059	0.949 ± 0.055	0.938 ± 0.037	0.942 ± 0.086
UniProt P54136|P54136-2	0.957 ± 0.051	0.888 ± 0.14	0.92 ± 0.1	0.92 ± 0.097	0.945 ± 0.13	0.894 ± 0.16
FDFT1 (UniProt P37268)	0.993 ± 0.038	0.952 ± 0.027	0.991 ± 0.024	1.03 ± 0.1	1.05 ± 0.057	1.01 ± 0.078
UniProt P41227|P41227-2	1.02 ± 0.036	1.07 ± 0.06	1.09 ± 0.03	1.15 ± 0.081	1.12 ± 0.052	1.18 ± 0.039
UniProt P36402-5	0.952 ± 0.025	0.984 ± 0.03	0.924 ± 0.046	0.876 ± 0.025	0.8484 ± 0.0036	0.837 ± 0.015
UniProt Q10589|Q10589-2	1.0272 ± 0.00052	1.04 ± 0.011	1.03 ± 0.025	1.03 ± 0.028	1.05 ± 0.056	1.04 ± 0.048
ALDH4A1 (UniProt P30038)	0.99 ± 0.028	1.02 ± 0.016	0.977 ± 0.033	0.975 ± 0.023	0.938 ± 0.013	0.954 ± 0.02
UniProt P01112	1.06 ± 0.026	1.04 ± 0.016	1.03 ± 0.021	1 ± 0.062	1.06 ± 0.021	1.01 ± 0.025
UniProt P16083|Q5TD07	1.02 ± 0.02	0.982 ± 0.074	0.988 ± 0.034	0.991 ± 0.02	0.993 ± 0.04	0.982 ± 0.052
RFX1 (UniProt P22670)	1.04 ± 0.016	1.03 ± 0.015	1.03 ± 0.03	1 ± 0.033	1.01 ± 0.025	0.995 ± 0.02

Target	NP40-soluble protein abundance (concentration: 1mM)	NP40-soluble protein abundance (concentration: 2mM)	NP40-soluble protein abundance (concentration: 4mM)	NP40-soluble protein abundance (concentration: 6mM)	NP40-soluble protein abundance (concentration: 8mM)	NP40-soluble protein abundance (concentration: 10mM)
UniProt P38159|P38159-2	1.12 ± 0.09	1.34 ± 0.094	1.34 ± 0.037	1.53 ± 0.16	1.58 ± 0.19	1.82 ± 0.16
METAP1 (UniProt P53582)	1.05 ± 0.046	1.06 ± 0.081	1.16 ± 0.071	1.31 ± 0.046	1.37 ± 0.061	1.38 ± 0.074
SH3BGRL (UniProt O75368)	0.939 ± 0.027	0.966 ± 0.028	0.888 ± 0.013	0.937 ± 0.031	0.907 ± 0.015	0.897 ± 0.033
UniProt P60866|P60866-2	0.932 ± 0.061	0.906 ± 0.058	0.883 ± 0.13	0.91 ± 0.04	0.889 ± 0.043	0.929 ± 0.13
UniProt O96028|O96028-3|O96028-5	1.08 ± 0.034	1.16 ± 0.026	1.23 ± 0.033	1.32 ± 0.044	1.35 ± 0.03	1.47 ± 0.059
LCP2 (UniProt Q13094)	1.02 ± 0.027	1.05 ± 0.053	0.992 ± 0.034	0.98 ± 0.0097	0.955 ± 0.042	0.947 ± 0.061
TPM4 (UniProt P67936)	1.21 ± 0.19	1.42 ± 0.15	1.27 ± 0.3	1.35 ± 0.3	1.44 ± 0.047	1.24 ± 0.16
UniProt P26038|V9GZ54	0.967 ± 0.13	1.06 ± 0.14	0.988 ± 0.13	0.916 ± 0.088	0.935 ± 0.012	0.936 ± 0.067
SSRP1 (UniProt Q08945)	1.05 ± 0.053	1.07 ± 0.03	1.13 ± 0.045	1.35 ± 0.055	1.47 ± 0.058	1.73 ± 0.1
UniProt P25398	0.934 ± 0.016	0.955 ± 0.044	0.869 ± 0.053	0.872 ± 0.033	0.81 ± 0.054	0.847 ± 0.049
PYGB (UniProt P11216)	1.06 ± 0.1	1.09 ± 0.15	1.35 ± 0.14	1.43 ± 0.17	1.54 ± 0.24	1.47 ± 0.24
SLC2A1 (UniProt P11166)	1.015 ± 0.005	0.999 ± 0.042	1.02 ± 0.055	0.998 ± 0.029	1.01 ± 0.032	1.01 ± 0.053
UniProt P17096|P17096-2	1.01 ± 0.076	1.19 ± 0.19	1.12 ± 0.047	1.29 ± 0.057	1.31 ± 0.088	1.74 ± 0.29
UniProt O94763	1.05 ± 0.048	1.13 ± 0.06	1.05 ± 0.05	1.02 ± 0.1	0.962 ± 0.063	1.02 ± 0.059
UniProt P63279	0.993 ± 0.076	1.01 ± 0.076	1.01 ± 0.1	1.04 ± 0.12	1.12 ± 0.07	1.07 ± 0.066
FOXK1 (UniProt P85037)	0.999 ± 0.044	1.06 ± 0.086	1.01 ± 0.014	0.987 ± 0.015	0.9378 ± 0.0057	1.01 ± 0.02
UniProt P11388|P11388-2|P11388-3|P11388-4	1.66 ± 0.082	1.72 ± 0.05	1.82 ± 0.16	1.98 ± 0.14	2.04 ± 0.24	2.13 ± 0.27
UniProt P15170-2|P15170-3|H3BSV8	0.993 ± 0.025	0.955 ± 0.035	0.96 ± 0.01	0.995 ± 0.012	0.964 ± 0.014	0.968 ± 0.043
UniProt Q01085-2	0.997 ± 0.044	0.976 ± 0.057	0.992 ± 0.029	0.957 ± 0.037	0.9409 ± 0.0074	0.952 ± 0.032
SFPQ (UniProt P23246)	1.15 ± 0.054	1.25 ± 0.076	1.41 ± 0.12	1.68 ± 0.26	1.75 ± 0.28	2.02 ± 0.41
